Test results published in PubChem BioAssay (NCATS).
Results filed as inconclusive are left out. The source made the active and inactive calls. The call rests on the fitted dose curve; in most records, active means well fitted inhibition curve with a large enough effect; inconclusive means small, poorly fitted or top-dose-only effect; inactive means flat fitted curve, though single readings scatter.

Legend:
Test in all cases: qHTS profiling for inhibitors of Plasmodium falciparum proliferation (AID 504749); further: nearly all actives have a fitted effect of over 60% in size
Conditions in all cases: P. falciparum in erythrocytes, SYBR Green DNA, 72 h; series mostly up to 28.7 µM
[1] = test system: CP238
Outline: (§1)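 In a 72 h erythrocytic culture (37 C, humidified, 5% CO2) at 2.5% hematocrit and 0.3% starting parasitemia, compounds were tested; SYBR Green I in detergent lysis buffer stained parasite DNA overnight.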

[2] = test system: CP247
Outline: as §1

[3] = test system: CP250
Outline: as §1

[4] = test system: CP252
Outline: as §1

[5] = test system: CP256
Outline: as §1

[6] = test system: CP260
Outline: as §1

[7] = test system: CP262
Outline: as §1

[8] = test system: CP265
Outline: as §1

[9] = test system: CP266
Outline: as §1

[10] = test system: CP268
Outline: as §1

[11] = test system: CP269
Outline: as §1

[12] = test system: CP286
Outline: as §1

[13] = test system: CP291
Outline: as §1

[14] = test system: CP297
Outline: as §1

[15] = test system: CP305
Outline: as §1

[16] = test system: CP315
Outline: as §1

[17] = test system: CP325
Outline: as §1

[18] = test system: CP329
Outline: as §1

[19] = test system: CP335
Outline: as §1

[20] = test system: DFO2036
Outline: as §1

[21] = test system: DIV14
Outline: as §1

[22] = test system: DIV17
Outline: as §1

[23] = test system: DIV30
Outline: as §1

[24] = test system: Dd2
Outline: as §1

[25] = test system: ECU
Outline: as §1

[26] = test system: FAB9
Outline: as §1

[27] = test system: GB4
Outline: as §1

[28] = test system: HB3
Outline: as §1

[29] = test system: ICS
Outline: as §1

[30] = test system: JCK
Outline: as §1

[31] = test system: N140
Outline: as §1

[32] = test system: P93_24
Outline: as §1

[33] = test system: P94_40
Outline: as §1

[34] = test system: PAD
Outline: as §1

[35] = test system: PC15
Outline: as §1

[36] = test system: PC26
Outline: as §1

[37] = test system: PC49
Outline: as §1

[38] = test system: SC27B
Outline: as §1

[39] = test system: TAB109
Outline: as §1

[40] = test system: TAB113
Outline: as §1

[41] = test system: TAB165
Outline: as §1

Measured: Potency

COC(=O)[C@@H]1[C@@H]2C[C@H]3c4[nH]c5ccccc5c4CCN3C[C@@H]2CC[C@@H]1O
inactive: [1] | [2] | [3] | [4] | [5] | [6] | [7] | [8] | [9] | [10] | [11] | [12] | [13] | [14] | [15] | [16] | [17] | [18] | [19] | [20] | [21] | [22] | [23] | [24] | [25] | [26] | [27] | [28] | [29] | [30] | [31] | [32] | [33] | [34] | [35] | [36] | [37] | [38] | [39] | [40] | [41]
